Where “and” joins values, the source holds several entries; their conditions need not be identical. Equal entries are not always repeated. Inconclusive results are not listed. Where a structure was tested more than once in an assay, its records may differ in their call. Calls of active or inactive are those of the source. Rule for the calls, unless noted: active = hit-call score of the fitted dose curve at least 0.9, where 1 is the maximum; inactive = score below 0.9.
Assays:
[1] = CCTE_Shafer_MEA_dev_firing_rate_mean: CCTE's Neural Network Formation Assay for Mean Firing Rate, Shafer Lab (AID 2284031);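 for AC50: curve fitted for loss of firing so AC50 reflects decreased mean firing rate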
Procedure, shortened: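 Spike frequency (spikes/recording length, averaged over active electrodes) was recorded on days 5, 7, 9 and 12 and collapsed to AUC; rat cortical cultures received compound continuously over 12 days of network development.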

[2] = CCTE_Shafer_MEA_dev_per_burst_spike_percent: CCTE's Neural Network Formation Assay for Percent of Spikes in a Burst, Shafer Lab (AID 2284032);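 for AC50: fitted as a decrease in burst spike percentage below DMSO baseline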
Procedure, shortened: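 Value is trapezoidal AUC over recordings on days 5, 7, 9 and 12 of the well-mean fraction of spikes falling in single-electrode bursts; rat cortical cultures exposed continuously from plating, treatment renewed DIV 5 and 9, fitted downward against DMSO.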

[3] = CCTE_Deisenroth_AIME_384WELL_CTox_Inactive: Cytotoxicity Assessment (CTOX) in CCTE's 384-well Estrogen Receptor Transactivation Assay without AIME metabolic competence (metabolism negative), Deisenroth Lab (AID 2284039; active = hit-call score of the fitted dose curve at least 0.9, where 1 is the maximum;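 note: cell viability via live-cell protease substrate cleaved to fluorescent probe; cells exposed 24 h to medium preincubated 2 h with alginate-water beads without S9; loss of fluorescence signal means loss of viability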)
Procedure, shortened: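 Fluorescence from a live-cell protease substrate, read after 24 h in VM7Luc4E2 cells, indicated viability. Test medium came from a 2 h AIME step without hepatic S9 (alginate-water microspheres); concentrations spanned 0.002 - 200 uM, single technical replicate per run.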

[4] = CCTE_Shafer_MEA_dev_burst_rate: CCTE's Neural Network Formation Assay for Burst Rate, Shafer Lab (AID 2284042);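 for AC50: potency for loss of burst rate below DMSO control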
Procedure, shortened: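 Developmental network assay measuring how 12-day exposure of rat cortical neuron cultures alters bursting on extracellular MEA recordings. Values are AUC of well-mean burst rate across four recording days, relative to DMSO vehicle.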

[5] = CCTE_Shafer_MEA_dev_bursting_electrodes_number: CCTE's Neural Network Formation Assay for Number of Bursting Electrodes, Shafer Lab (AID 2284043; active = hit-call score of the fitted dose curve at least 0.9, where 1 is the maximum;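 for AC50: potency is for loss of bursting electrodes relative to DMSO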)
Procedure, shortened: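 Number of electrodes reaching ≥1 burst every 2 min was recorded at DIV 5, 7, 9 and 12 and collapsed as trapezoidal area under the curve. Cultures were rat cortical neurons on MEA plates, dosed continuously from plating with medium and treatment refreshed on DIV 5 and 9.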

[6] = CCTE_Shafer_MEA_dev_per_burst_interspike_interval: CCTE's Neural Network Formation Assay for Burst Interspike Interval, Shafer Lab (AID 2284044);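 for AC50: potency for a decrease of within-burst interspike interval below DMSO level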
Procedure, shortened: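 Rat cortical primary cultures, 16 electrodes/well; compound from plating, renewed with full media change DIV 5 and 9. Spikes via adaptive detector; per-burst ISI well-mean over active bursting electrodes; AUC of DIV 5/7/9/12 recordings; loss-direction fit vs DMSO.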

[7] = CCTE_Shafer_MEA_dev_burst_duration_mean: CCTE's Neural Network Formation Assay for Mean Burst Duration, Shafer Lab (AID 2284045);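 for AC50: curve fitted for loss meaning shorter burst duration than DMSO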
Procedure, shortened: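 Mean single-electrode burst duration (first to last spike), averaged over bursting electrodes per well, then integrated as area-under-curve across recordings at days 5, 7, 9 and 12. Rat cortical cultures on MEAs, compound present from plating, refreshed at feeds.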

[8] = CCTE_Shafer_MEA_dev_interburst_interval_mean: CCTE's Neural Network Formation Assay for Mean Interburst Interval, Shafer Lab (AID 2284046);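 note: well-mean interburst interval of bursting electrodes as AUC over four recording days; curve fitted for decrease in interburst interval relative to DMSO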
Procedure, shortened: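 Network formation assay in primary rat cortical cultures, exposed from DIV 0 to 12. Mean interburst interval per well, integrated as AUC over four recordings.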

[9] = CCTE_Shafer_MEA_dev_inter_network_spike_interval_mean: CCTE's Neural Network Formation Assay for Mean Inter-network Spike Interval, Shafer Lab (AID 2284047);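 for AC50: potency for a decrease in mean inter-network spike interval below DMSO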
Procedure, shortened: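 Compound was given at plating to primary rat cortical neurons and renewed with full medium changes on DIV 5 and 9. Extracellular activity was recorded on days 5, 7, 9, 12; AUC values were fitted for loss relative to DMSO control.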

[10] = CCTE_Shafer_MEA_dev_network_spike_number: CCTE's Neural Network Formation Assay for Number of Network Spikes, Shafer Lab (AID 2284048);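 note: synchronized bursts across electrodes counted on days 5 7 9 12 and integrated as AUC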;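 for AC50: fit as a loss of signal meaning fewer network spikes than DMSO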
Procedure, shortened: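 Number of network spikes (coordinated firing across electrodes) recorded on days 5, 7, 9 and 12 and summarised as area under the curve. Rat cortical cultures on MEA, continuous compound exposure with full medium/treatment exchange at DIV 5 and 9.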

[11] = CCTE_Shafer_MEA_dev_network_spike_peak: CCTE's Neural Network Formation Assay for Mean Number of Electrodes in Network Spike, Shafer Lab (AID 2284049);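 for AC50: fitted for loss of signal meaning fewer electrodes in network spikes than DMSO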
Procedure, shortened: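 Rat cortical primary culture, 1.5 x 10^5 cells/well, 48-well MEA (16 electrodes/well). Dosing day 0 through DIV 12, full media/compound exchange DIV 5, 9. AxIS adaptive spike detection; AUC over days 5/7/9/12; loss-of-signal vs DMSO.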

[12] = CCTE_Shafer_MEA_dev_spike_duration_mean: CCTE's Neural Network Formation Assay for Mean Spike Duration, Shafer Lab (AID 2284051);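 note: mean network spike duration pooled as area under curve over DIV 5 to 12 recordings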;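 for AC50: potency for a decrease in mean network spike duration versus DMSO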
Procedure, shortened: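 With DMSO as baseline, loss of mean network spike duration was scored from extracellular recordings of rat cortical neurons on MEA plates. Exposure spanned plating to DIV 12; the four recording days were collapsed into one AUC value.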

[13] = CCTE_Shafer_MEA_dev_network_spike_duration_std: CCTE's Neural Network Formation Assay for Standard Deviation of Network Spike Duration, Shafer Lab (AID 2284052);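 note: hits are decreases in network spike duration SD versus DMSO vehicle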
Procedure, shortened: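 Developing networks of rat cortical neurons were exposed over twelve days in vitro on 48-well MEA plates. Trapezoidal AUC of recordings (DIV 5–12) was analysed for signal loss relative to DMSO vehicle.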

[14] = CCTE_Shafer_MEA_dev_per_network_spike_spike_number_mean: CCTE's Neural Network Formation Assay for Mean Number of Spikes in a Network Spike, Shafer Lab (AID 2284053);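 for AC50: fitted as decrease in spikes per network spike relative to DMSO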
Procedure, shortened: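 First, rat cortical cells (1.5 x 10^5/well) were seeded onto MEA wells; second, dosing began at plating and was refreshed on DIV 5 and 9; finally, network-spike spike counts across DIV 5–12 were summarized as AUC.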

[15] = CCTE_Shafer_MEA_dev_per_network_spike_spike_percent: CCTE's Neural Network Formation Assay for Percent of Spikes in a Network Spike, Shafer Lab (AID 2284054)
Procedure, shortened: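 Metric: fraction of spikes falling in a 0.05 s window at network-spike peaks. Recordings were made on days 5, 7, 9 and 12 and collapsed by trapezoidal AUC. Cultures were rat cortical neurons on MEA plates, dosed continuously from plating, re-dosed at media changes.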

[16] = CCTE_Deisenroth_AIME_384WELL_CTox_Active: Cytotoxicity Assessment (CTOX) in CCTE's 384-well Estrogen Receptor Transactivation Assay with AIME metabolic competence (metabolism positive), Deisenroth Lab (AID 2284037; active = hit-call score of the fitted dose curve at least 0.9, where 1 is the maximum;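 note: chemicals first conditioned 2 h by alginate-bound induced rat liver S9 before cells; activity means signal loss indicating cell death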)
Procedure, shortened: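 Cytotoxicity in VM7Luc4E2 breast cells, 24 hour, measured as protease-substrate fluorescence loss, after 2-hour metabolic conditioning with induced rat hepatic S9 in alginate microspheres. Concentrations 0.002 - 200 uM, 10 points, bidirectional fitting.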

[17] = target: Estrogen receptor (Homo sapiens) (UniProt P03372); test: CCTE_Deisenroth_AIME_384WELL_LUC_Active: CCTE's 384-well Estrogen Receptor Transactivation Assay with AIME metabolic competence (ERTA luciferase; metabolism positive), Deisenroth Lab (AID 2284030; active = hit-call score of the fitted dose curve at least 0.9, where 1 is the maximum)
Procedure, shortened: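 Test chemicals (10-point series, 0.002 - 200 uM) were preincubated 2 hours with alginate-immobilized phenobarbital/beta-naphthoflavone-induced male Sprague Dawley rat liver S9; conditioned medium then went onto VM7Luc4E2 breast cells for 24 hour. Luciferase gain-of-signal fitted relative to 17beta-estradiol.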

[18] = target: Estrogen receptor (Homo sapiens) (UniProt P03372); test: CCTE_Deisenroth_AIME_384WELL_LUC_Shift: CCTE's 384-well Estrogen Receptor Transactivation Assay with AIME metabolic competence data shift (ERTA luciferase; difference in metabolism positive and negative), Deisenroth Lab (AID 2284041);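 note: shift is response with S9 minus without S9 so positive means metabolism raised ER signal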
Procedure, shortened: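 Test chemicals (0.002–200 uM, 10-point) were pre-incubated 2 h with alginate microspheres containing phenobarbital/beta-naphthoflavone-induced male Sprague Dawley rat liver S9 or water, then medium was transferred to VM7Luc4E2 cells for 24 h luciferase readout; shift = S9-positive minus S9-negative normalized response.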

DIO2 (gene 1734) = test: CCTE_GLTED_hDIO2: CCTE's human Deiodinase 2 (DIO2) Inhibition Assay, Great Lakes Toxicology and Ecology Division (GLTED) Lab (AID 2284050; active = hit-call score of the fitted dose curve at least 0.9, where 1 is the maximum)
Procedure, shortened: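 Iodide released by human deiodinase 2 over 3 h with test chemical, measured spectrophotometrically via Sandell-Kolthoff cerium/arsenic reaction. Run n=3; inhibition referenced to DMSO.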

Measured: AC50

Chain of Estrogen receptor (Homo sapiens) (P03372 whole entry, looked up): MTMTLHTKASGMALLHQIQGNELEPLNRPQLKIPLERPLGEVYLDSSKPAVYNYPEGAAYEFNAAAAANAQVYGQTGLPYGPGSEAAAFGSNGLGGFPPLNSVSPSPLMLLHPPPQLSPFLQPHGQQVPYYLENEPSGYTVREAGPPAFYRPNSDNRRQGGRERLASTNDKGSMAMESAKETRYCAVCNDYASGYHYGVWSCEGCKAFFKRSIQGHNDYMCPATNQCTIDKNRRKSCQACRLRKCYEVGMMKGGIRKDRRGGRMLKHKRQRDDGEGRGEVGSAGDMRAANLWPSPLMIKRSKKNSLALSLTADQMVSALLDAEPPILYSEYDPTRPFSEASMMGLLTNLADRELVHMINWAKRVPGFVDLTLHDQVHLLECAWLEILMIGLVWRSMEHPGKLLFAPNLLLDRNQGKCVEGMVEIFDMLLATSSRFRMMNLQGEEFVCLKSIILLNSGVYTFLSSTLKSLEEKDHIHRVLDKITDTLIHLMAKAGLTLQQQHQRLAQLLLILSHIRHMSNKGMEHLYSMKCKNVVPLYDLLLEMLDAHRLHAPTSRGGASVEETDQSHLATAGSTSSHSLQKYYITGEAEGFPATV

CCOP(=O)(NC(C)C)Oc1ccc(SC)c(C)c1 (stereo not drawn)
inactive: [1] | [2] | [3] | [4] | [5] | [6] | [7] | [8] | [9] | [10] | [11] | [12] | [13] | [14] | [15]
active: [1] 22 µM | [2] 40.7 µM | [4] 40.1 µM | [5] 32.3 µM | [7] 17.3 µM | [8] 31.5 µM | [10] 79.5 µM | [11] 51 µM | [12] 21 µM | [13] 10.1 µM | [14] 61.4 µM | [15] 11700 nM

CCOP(=O)(SC(C)CC)N1CCSC1=O (stereo not drawn)
inactive: [1] | [2] | [16] | [3] | [4] | [6] | [7] | [8] | [9] | [10] | [11] | [12] | [13] | [14] | [15]

C[N+]1(C)CCCCC1
inactive: [1] | [2] | [4] | [5] | [6] | [7] | [8] | [9] | [10] | [12] | [13] | [14] | [15]
active: [11] 15 µM

O=[N+]([O-])c1cc(C(F)(F)F)c(Cl)c([N+](=O)[O-])c1Nc1ncc(C(F)(F)F)cc1Cl
active: [1] 0.786 µM | [2] 0.669 µM | [16] 100 µM | [3] 142 µM | [4] 0.39 µM | [5] 0.374 µM | [6] 783 nM | [7] 0.549 µM | [8] 0.885 µM | [9] 1.9 µM | [10] 0.425 µM | [11] 1.06 µM | DIO2 (gene 1734) 2.04 µM | [12] 0.734 µM | [13] 0.291 µM | [14] 0.771 µM | [15] 742 nM
inactive: [17] | [18]

CCOP(=S)(OCC)Oc1ccc([N+](=O)[O-])cc1
inactive: [1] | [2] | [4] | [5] | [6] | [7] | [8] | [9] | [10] | [11] | [12] | [13] | [14] | [15]

CC1=NNC(=O)N(/N=C/c2cccnc2)C1
inactive: [1] | [2] | [16] | [3] | [4] | [5] | [6] | [8] | [9] | [10] | [11] | [12] | [13] | [14] | [15]
active: [7] 24.8 µM

COP(=O)(OC)OC(Br)C(Cl)(Cl)Br (stereo not drawn)
inactive: [7] | [9]
active: [1] 7.31 µM and 13 µM | [2] 7.85 µM and 19.1 µM | [4] 7.93 µM and 13.3 µM | [5] 6.36 µM and 12.9 µM | [6] 9.62 µM and 16 µM | [7] 12.8 µM | [8] 8.78 µM and 10.1 µM | [9] 2.15 µM | [10] 3.48 µM and 13.2 µM | [11] 9.05 µM and 11.9 µM | [12] 8.37 µM and 12.8 µM | [13] 4.26 µM and 9.92 µM | [14] 8.92 µM and 10.3 µM | [15] 8.6 µM and 12 µM

CC[C@H](C)[C@H]1O[C@]2(C=C[C@@H]1C)C[C@@H]1C[C@@H](C/C=C(\C)[C@@H](O[C@H]3C[C@H](OC)[C@@H](O[C@H]4C[C@H](OC)[C@@H](NC)[C@H](C)O4)[C@H](C)O3)[C@@H](C)/C=C/C=C3\CO[C@@H]4[C@H](O)C(C)=C[C@@H](C(=O)O1)[C@]34O)O2
active: [1] 6.97 nM and 2.42 nM | [2] 88.8 nM and 3.52 nM | [4] 21.3 nM and 3.47 nM | [5] 43.5 nM and 3.01 nM | [6] 44.7 nM and 5.36 nM | [7] 20.1 nM and 1.89 nM | [8] 220 nM and 2.96 nM | [9] 0.16 µM | [10] 47.4 nM and 4.79 nM | [11] 106 nM and 9.12 nM | DIO2 (gene 1734) 31.3 µM | [12] 13 nM and 2.69 nM | [13] 5.01 nM and 3.04 nM | [14] 55.1 nM and 5.93 nM | [15] 517 nM
inactive: [9] | [15]

Source: PubChem BioAssay (EPA / NIEHS)
